An excerpt weighted towards active compounds, which were near 19% of everything screened.
HT1080 IDH1KD tx = toxicity to HT-1080 IDH1 knockdown cells (counter line) | HT-1080 IDH1 knockdown viability, ATP luminescence, 48 h | Potency, µM (doses to about 46.1 µM), for inactives: top-dose activity, negative = toxicity, actives largely listed as cytotoxic | hit rate 2% among 360,000 | AID 686971;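 also: 0% = DMSO wells and -100% = cell-free medium wells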
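Using the IDH1-knockdown HT-1080 line run in the same batch and compound series as the NT line, viability after 48 h at 37 °C was determined by CellTiter-Glo luminescence and expressed as % activity.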
KB-V1 cytotox = kills drug-selected multidrug resistant KB-V1 cells | KB-V1 MDR cells viability, CellTiter-Glo, 72 h | Potency, µM (series often up to 46.1 µM), usual class: cytotoxic | hit rate 3.4% among 400,000 | AID 1347076; also: nearly all actives have a fitted effect of over 60% in size
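Potencies derive from concentration-effect curves fitted to normalized luminescence (CellTiter-Glo) of KB-V1 cells treated for 72 h at 37 degrees C in phenol-red-free DMEM containing 10% FBS.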
TDP1 cell CPT = DT40-hTDP1 cell growth loss with CPT; chicken DT40 Tdp1-/-;hTDP1 cells + 20 nM CPT, ATP luminescence, 48 h; Potency, µM (highest dose often 46.2 µM), inactives show at the top dose activity change, negative = growth inhibition, most hits filed as inhibitors; hit rate 12% among 420,000; also: nearly all actives have a fitted effect of over 55% in size
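Chicken DT40 Tdp1-/- cells complemented with human TDP1, 400 cells/well, exposed to compounds plus 20 nM camptothecin for at least 48 h at 37 C; viability read as ATP content by CellTiter-Glo luminescence.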
KB-3-1 cytotox = kills parental KB-3-1 adenocarcinoma cells; KB-3-1 viability, CellTiter-Glo ATP luminescence, 72 h; Potency, µM (top dose mostly 46.1 µM), hits mostly cytotoxic; hit rate 1.4% among 400,000; AID 1347075; also: nearly all actives have a fitted effect of over 60% in size
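Luminescent ATP read-out (CellTiter-Glo) measures survival of drug-naive KB-3-1 cells after 72 h compound exposure at 37 °C. Titration series was screened from lowest to highest concentration, with DMSO vehicle plates as background controls.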
HT1080-NT tox = kills 2HG-producing HT-1080-NT fibrosarcoma cells. HT-1080-NT fibrosarcoma viability, CellTiter-Glo ATP luminescence, 48 h. Potency, µM (top dose mostly 46.1 µM), inactives show at the highest dose activity, negative = less viability, actives largely listed as cytotoxic. hit rate 1.6% among 360,000. AID 686970;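 also: NT is the 2HG producing partner of a matched IDH1 knockdown line; 0% = DMSO-treated cells and -100% = media-only wells without cells; nearly all actives have a fitted effect of over 55% in size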
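HT-1080-NT fibrosarcoma cells (2HG-overproducing), 750 cells/well in RPMI with 5% FBS, dosed after 2 h and incubated 48 h at 37C. CellTiter-Glo luminescence normalized to DMSO and no-cell wells; concentration-response curves fitted and classed.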
DT40 TDP1 no CPT = qHTS for Inhibitors of human tyrosyl-DNA phosphodiesterase 1 (TDP1): qHTS in cells in absence of CPT | Potency, µM (series often up to 46.2 µM), for inactives: at the top dose activity change, negative = growth inhibition, most hits filed as inhibitors | hit rate 15% among 420,000 | DT40 Tdp1-/- hTDP1 cells, no CPT, ATP luminescence, 48 h | AID 686978, 2013; also: nearly all actives have a fitted effect of over 55% in size
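Growth kinetics read by CellTiter-Glo luminescence after ≥48 hr at 37 °C. Cells: DT40 Tdp1-/- stably carrying human TDP1, 400 per well, compound exposure in the absence of CPT (DMSO vehicle).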
An asterisk follows results filed as active; i = inactive; ? = inconclusive; · = no result shown; [ ] = remark or other dose. Calls follow the shape of the dose curve; as a rule, active = well fitted curve in the direction sought with a large enough effect; inconclusive = small, poorly fitted or top-dose-only effect, or another doubt; inactive = no such curve, though single readings can be large; an effect the other way counts as inactive or inconclusive. Unless noted, % is scaled to controls: 0 for no effect and ±100 for the full control effect; potency is read from the fitted curve at half-maximal effect.

SMILES	HT1080 IDH1KD tx	KB-V1 cytotox	TDP1 cell CPT	KB-3-1 cytotox	HT1080-NT tox	DT40 TDP1 no CPT
NC(=S)N/N=C\c1ccc(-c2cccc(Cl)c2Cl)o1	-14.4%	1.3µM*	5.17µM*	5.8µM*	-29.1%	4.61µM*
O=C(CSc1nc2ccccc2c(=O)n1NC(=O)Cc1ccccc1)NCc1ccco1	5.2%	18.4µM*	-20.1%	i	8.2%	0.6%
CCOc1ccc(CCNc2ncnc3onc(-c4ccc(Cl)cc4)c23)cc1	·	·	9.2µM*	·	·	8.2µM*
O=C1CCc2cc(S(=O)(=O)Nc3ccc(Cl)c(Cl)c3)c(F)cc2N1	·	?	·	i	·	·
O=C(Cc1ccc(Br)cc1)NO	0.1%	·	?	·	-13.1%	?
O=C(O)c1ccc(C=NNC(=O)c2cccc3ccccc23)cc1	5.7%	i	-26.6%	i	16.4%	?
CCOC(=O)[C@]12CCC=C1N(Cc1cccc3ccccc13)C(=O)[C@H](CC(=O)N1CCOCC1)C2	-28.9%	i	?	i	-27.5%	?
COc1cc2nc(CN(C)Cc3ccc(Cl)cc3)[nH]c(=O)c2cc1OC	9.5%	?	?	?	16.6%	25.9µM*
Cc1sc2nc(CSc3ccccc3)nc(N3CCC(C(N)=O)CC3)c2c1C	6.6%	?	?	i	0.1%	20.6µM*
COc1ccc(C(=O)NC(c2ccccc2Cl)c2cc(Cl)c3cccnc3c2O)cc1 (centres undefined)	·	·	8.2µM*	·	·	13µM*
O=c1c(Br)ccc(Br)cc1Br	5.17µM*	i	0.0291µM*	6.51µM*	3.66µM*	0.0651µM*
CCOC(=O)c1cc(S(=O)(=O)Nc2ccc(Br)c(C)c2)[nH]n1	·	i	-28.1%	i	·	?
COC(=O)[C@]12CCCCC=C1N(Cc1ccccc1)C(=O)[C@H](CC(=O)NCCC(C)C)C2	-0.7%	?	?	i	0.8%	?
COCCNC(=O)CCCn1c(SCc2ccccc2Cl)nc2c(sc3ccccc32)c1=O	·	i	?	i	·	9.2µM*
CCOc1ccccc1CNC(=O)C1CCN(c2nc3ccccc3nc2C(F)(F)F)CC1	·	i	?	i	·	?
CCOCCCn1c(=N)c(C(=O)NC(C)c2ccccc2)cc2c(=O)n3cccc(C)c3nc21 (centres undefined)	·	?	16.4µM*	?	·	16.4µM*
O=C(NCCc1ccccc1)C(c1cccs1)N(C(=O)c1csnn1)C1CC1 (centres undefined)	-4.2%	i	?	i	1.0%	-28.4%
CCC1CCCCN1C(=O)c1ccc2c(c1)N(Cc1cccc(Cl)c1)C(=O)c1ccccc1S2(=O)=O (centres undefined)	·	·	18.4µM*	·	·	16.4µM*
CCC(C)c1ccccc1NC(=O)COC(=O)c1ccc(N2CCCC2)c([N+](=O)[O-])c1 (centres undefined)	-2.1%	i	20.6µM*	0.0023µM*	0.7%	?
CCOC(=O)[C@]12CCC=C1N(Cc1cccc3ccccc13)C(=O)[C@H](CC(=O)N1CCN(C(=O)c3ccco3)CC1)C2	-12.8%	i	18.4µM*	?	-18.7%	?
CC(=Nc1ccc(C)cc1C)c1sc2ccccc2c1O	-9.3%	i	?	?	0.1%	18.4µM*
Clc1ccc(-c2cnc3n2CCCCC3)cc1	-18.8%	i	14.6µM*	i	-5.0%	9.2µM*
Cc1ccc(S(=O)(=O)NCC(=O)Nc2ccc(C(F)(F)F)cc2)cc1	0.8%	i	?	i	5.8%	?
COc1ccc(C)cc1Nc1n[n+](-c2ccccc2)c(-c2ccc(NC(C)=O)cc2)s1	-5.0%	i	?	i	2.1%	-26.9%
Cc1ccc(-n2nnc3c(SCC(=O)NCC4CCCO4)ncnc32)cc1 (centres undefined)	-1.6%	i	20.6µM*	i	0.9%	11.6µM*
SMILES	HT1080 IDH1KD tx	KB-V1 cytotox	TDP1 cell CPT	KB-3-1 cytotox	HT1080-NT tox	DT40 TDP1 no CPT
Cc1ccc(Oc2nnc(-c3ccccc3)c3ccccc23)cc1	?	i	20.6µM*	i	?	?
O=C(N/N=C/c1ccc(O)cc1)c1csc2ccccc12	2.5%[9.24 µM]	i	?	i	-2.0%	0.259µM*
CCc1ccc(Nc2n[n+](-c3ccccc3)c(-c3ccc(OC)c(Br)c3)s2)cc1	-26.5%	i	16.4µM*	?	-22.5%	?
O=C(COC(=O)c1ccccc1OCCOc1ccccc1)Nc1ccccc1Br	·	i	-11.8%	i	·	-19.5%
Cc1cc(Br)ccc1OCCCCNCCO	-20.6%	i	23.1µM*	i	-15.1%	20.6µM*
CCc1ccc(N2C=C(C(=O)OC)C(c3ccccc3F)C(C#N)=C2N)cc1 (centres undefined)	?	?	?	i	?	23.1µM*
O=C(C1CCCCC1)N1CCOc2ccc(CN3CCN(Cc4ccccn4)CC3)cc2C1	·	·	0.1%[9.04 µM]	·	·	-8.6%
Cc1ccccc1CN1CCc2c(OCC(=O)N3CCCCC3)cccc2C1=O	0.2%	?	?	i	-14.2%	?
O=C(CCCN1CCC(O)(c2ccc(Br)cc2)CC1)c1ccc(F)cc1	·	?	?	i	·	?
COc1ccc(CCNC(=O)c2c(C)oc3ncnc(N4CCOCC4)c23)c(OC)c1	·	·	2.7%	·	·	-11.2%
COc1cccc(NC(=O)c2sc3ncn(CC(=O)N4CCN(c5ccccn5)CC4)c(=O)c3c2C)c1	-5.8%	?	18.4µM*	i	-3.4%	?
COc1ccc(NC(=O)N2CCc3c(sc4c3CCCC4)C2c2ccc(F)cc2)cc1 (centres undefined)	·	i	?	i	·	20.6µM*
CCCCn1c(N)c(N(CCOC)C(=O)c2ccc(S(=O)(=O)N3CCCCCC3)cc2)c(=O)[nH]c1=O	7.3%	i	10.5%	i	6.8%	-8.8%
COc1ccc(N2CCN(C(=O)COC(=O)c3oc4ccccc4c3C)CC2)cc1	2.0%	i	20.6µM*	?	3.2%	16.4µM*
COC(=O)CCC(=O)c1oc2ccc(Br)cc2c1N	13.8%	i	?	i	24.8%	25.9µM*
COc1ccc(OC)c(NC(=O)c2cc3c(=O)oc4ccccc4c3s2)c1	·	?	-2.8%	i	·	-6.0%
